High-throughput results from PubChem.
Insulin prom inh: TRM-6 insulin promoter activity inhibition; 0.9% of 130,000 active; inhibition, % at 2 µM; TRM-6 cells (human fetal islet line), insulin promoter-eGFP reporter, imaging; reporter expression induced with tamoxifen;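 active = inhibition above the mean plus 3 SD, with well images judged a real hit on visual review, cut at about 60% in these data, passing the limit was not always enough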
ROMK mod: modulates human ROMK potassium channel activity; P48048; Tet-inducible ROMK, thallium flux fluorescence; actives lie on both sides; B-score at 10 µM; 2% of 130,000 active;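 active = signal ratio slope over the read window, or its plate-corrected B-score, at least 3 SD from the plate mean, either direction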;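 also: B-score of the F/F0 ratio slope over 7 to 12 s after thallium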
L major viab: inhibitors of Leishmania major promastigote growth; inhibition, % at 10 µM; AID 1063; Leishmania major promastigotes, resazurin fluorescence viability; 9% of 200,000 active; in the data active = inhibition above about 50%;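 also: promastigotes grown with compound for 44 hours at 28 °C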
Cl transport mod: KCC2 (human) Cl- transport modulation; 2.2% of 190,000 active; Q9H2X9; KCC2 cells, thallium flux FluoZin-2 fluorescence; B-score of Tl+ flux slope (higher = more flux/activation; lower = inhibition) at 10 µM;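 active = thallium flux slope and its plate-corrected score both differing from the plate sample mean at a set confidence after two filtering rounds, in either direction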;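 also: slope of fluorescence scaled to starting intensity during 10 to 20 s after thallium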
Target sequence (Q9H2X9 whole entry, looked up): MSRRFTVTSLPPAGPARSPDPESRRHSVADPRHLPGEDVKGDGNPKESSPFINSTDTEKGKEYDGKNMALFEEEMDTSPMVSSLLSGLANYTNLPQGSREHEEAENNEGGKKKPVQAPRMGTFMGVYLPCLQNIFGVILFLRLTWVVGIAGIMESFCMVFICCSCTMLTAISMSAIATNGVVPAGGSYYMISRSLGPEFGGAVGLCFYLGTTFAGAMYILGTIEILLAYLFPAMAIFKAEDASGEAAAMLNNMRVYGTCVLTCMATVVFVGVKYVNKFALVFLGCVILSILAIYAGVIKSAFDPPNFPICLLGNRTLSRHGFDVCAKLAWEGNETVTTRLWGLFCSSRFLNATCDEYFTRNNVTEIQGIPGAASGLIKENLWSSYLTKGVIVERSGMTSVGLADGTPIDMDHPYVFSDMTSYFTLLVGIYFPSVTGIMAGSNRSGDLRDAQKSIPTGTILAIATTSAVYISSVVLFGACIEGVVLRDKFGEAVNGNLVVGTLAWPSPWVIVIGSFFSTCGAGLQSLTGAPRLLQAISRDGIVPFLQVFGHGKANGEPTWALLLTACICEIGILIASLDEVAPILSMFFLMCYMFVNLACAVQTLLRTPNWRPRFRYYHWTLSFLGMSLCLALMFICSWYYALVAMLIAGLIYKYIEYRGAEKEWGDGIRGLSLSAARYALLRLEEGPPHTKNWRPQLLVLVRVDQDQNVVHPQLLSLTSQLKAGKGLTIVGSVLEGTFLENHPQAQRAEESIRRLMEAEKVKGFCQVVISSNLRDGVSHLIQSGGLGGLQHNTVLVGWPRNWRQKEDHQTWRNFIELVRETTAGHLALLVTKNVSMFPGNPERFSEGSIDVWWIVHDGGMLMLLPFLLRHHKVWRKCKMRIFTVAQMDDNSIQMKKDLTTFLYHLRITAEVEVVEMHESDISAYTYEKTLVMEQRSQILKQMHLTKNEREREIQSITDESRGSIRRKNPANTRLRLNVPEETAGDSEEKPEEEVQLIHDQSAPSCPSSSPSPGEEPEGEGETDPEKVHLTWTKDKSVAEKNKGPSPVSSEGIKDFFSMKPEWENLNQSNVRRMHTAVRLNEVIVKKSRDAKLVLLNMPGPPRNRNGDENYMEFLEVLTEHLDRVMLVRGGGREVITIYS
WT yeast gro inh: growth inhibition of WT yeast, mitochondrial fusion screen | mitochondrial fusion phenotypic screen, WT strain | 2.1% of 190,000 active | inhibition, % at 10 µM | AID 1362; in the data active = inhibition above about 58%; tested in S. cerevisiae
Insulin prom up: MIN6 insulin promoter up-regulation | MIN6 insulin promoter-GFP reporter, high-content imaging; hits give high values | 0.3% of 190,000 active | z-score at 5 µM | AID 1625;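 active = z-score above 3 at 5 µM with at least 500 cells counted in the well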
* = called active by the depositor; nt = no result shown. A selection: hits, their analogues and other compounds. The true share with any hit is near 12%.

SMILES	Insulin prom inh	ROMK mod	L major viab	Cl transport mod	WT yeast gro inh	Insulin prom up
O=S(=O)(Nc1ccc(S(=O)(=O)N2CCCCCC2)cc1)c1cccs1	86*	nt	-1	0.68	8	nt
CCC(C)N(C)C1CCN(C(=S)Nc2cccc(OC)c2)CC1 (stereo not given)	12	0.2	11	-0.9	4	-0.01
COc1ccc(Nc2cc(C(=O)NCCCN3CCN(C)CC3)c3ccccc3n2)c(OC)c1	27	0.28	1	nt	-8	-0.81
CSc1nnc2n(Cc3ccccc3)c(=O)c3c4c(sc3n12)COC(C(C)C)C4 (stereo not given)	10	0.81	5	0.04	10	1
O=[N+]([O-])c1ccc(CN2CCN(Cc3c[nH]c4ccccc34)CC2)cc1	nt	-0.99	83*	0.26	4	-0.18
Cc1ccccc1C(=O)c1c[nH]c(C(=O)NCCCn2ccnc2)c1	45	nt	0	-0.82	26	1.6
O=C(NC(=S)N(Cc1ccccc1)c1ccccn1)C1CCCCC1	nt	nt	-6	0.03	-23	0.6
Cc1cc(O)c(/C=N/OCc2ccc(Cl)cc2Cl)c(=O)o1	nt	0.42	-13	0.019	-3	-0.23
CC(=O)Nc1ccc(C(=O)OCc2ccccc2Br)cc1	nt	0.94	8	1.4	76*	0.25
CCCCCNC(=O)C1CCC(Cn2c(=S)[nH]c3ccccc3c2=O)CC1 (stereo not given)	29	0.83	2	0.22	11	nt
N#CCCN(C(=O)CCl)c1cccc(Cl)c1	nt	-2	51*	-0.61	9	0.66
Cc1c(C(=O)Nc2ccncc2)sc2nc(-c3ccccc3)cn12	nt	nt	76*	0.059	15	0.13
O=C1CC(C(=O)Nc2ccc(F)c(Cl)c2)N=C(N2CCCCC2)N1 (stereo not given)	-100	nt	14	nt	-7	0.13
CCCCn1c(NC(=O)C2CCCCC2)nc2ccccc21	-40	-0.36	71*	1.5	24	0.43
CCOC(=O)C1=C(C)Nc2sc(C(=O)c3ccc(F)cc3)c(N)c2C1c1ccc(C(=O)OC)cc1 (stereo not given)	nt	nt	91*	-2.5	87*	-0.99
Cc1c(NC(=O)C(C)OC(=O)c2cccnc2)c(=O)n(-c2ccccc2)n1C (stereo not given)	13	1.5	-7	-0.034	-4	-0.06
COc1ccc(OCC(=O)Nc2ccc(S(=O)(=O)Nc3cc(C)nc(C)n3)cc2)cc1	nt	1.2	0	nt	12	3.1*
COC(=O)[C@@H]1CC[C@H](C)[C@@H](c2ccc(C)cc2)N1C(=O)c1ccc(/C=N/O[C@@H](C)c2cn([C@H](CO)Cc3ccccc3)nn2)cc1	5	-0.28	53*	-0.34	16	-0.62
CC(C(=O)NCC1CCCCC1)N1CCN(S(=O)(=O)/C=C/c2ccccc2)CC1 (stereo not given)	-4	-0.92	99*	-2.3	9	-0.68
COc1ccc(NC(=S)N(CCc2c(C)[nH]c3ccc(C)cc23)Cc2ccco2)cc1	-5	1.4	31	0.083	69*	-0.46
OCCN1CCN(CCCc2c3c(cc4c2CCC4)CCC3)CC1	-183	-1.3	86*	-0.042	-9	0.39
NS(=O)(=O)c1ccc(NC(=O)COC(=O)c2cnc(Cl)c(Cl)c2)cc1	nt	nt	nt	1	nt	0
O=C(C1CCC(Cn2c(=S)[nH]c3ccccc3c2=O)CC1)N1CCN(c2ccccc2)CC1 (stereo not given)	11	nt	99*	0.77	nt	nt
O=C(NNc1ccccc1)C(=O)N1CCCCC1	nt	nt	67*	0.14	51	0.18
COCCSc1ccccc1C(=O)NCCc1ccccc1	nt	-0.095	3	-0.21	-6	-0.36
SMILES	Insulin prom inh	ROMK mod	L major viab	Cl transport mod	WT yeast gro inh	Insulin prom up
O=C1CC(O)(C(F)F)Oc2ccc3ccccc3c21 (stereo not given)	24	nt	-2	2.7	37	0.69
CCOC(=O)C1CCCN(CCC(=O)Nc2ccccc2)C1 (stereo not given)	-57	nt	-3	-0.45	-4	-0.44
O=S(=O)(c1ccc(F)cc1)N1CCC(N2CCCC2)CC1	nt	nt	43	0.065	-7	-1.4
CC(Nc1nc(-c2ccccc2)nc2ccccc12)c1ccccc1 (stereo not given)	nt	0.48	98*	-0.77	68	-1.8
CC1CCCC(NC(=S)NC(=O)c2cncc(Br)c2)C1C (stereo not given)	-11	-0.98	46	51*	62*	0.78
O=C(CN1C(=O)c2ccc([N+](=O)[O-])cc2C1=O)NCc1ccco1	5	0.0027	2	-0.04	7	-0.26
O=C(CCC1CC(=O)Nc2ccccc21)NCc1cccnc1 (stereo not given)	5	0.24	-7	0.68	16	0.44
O=c1c2c3c(sc2ncn1-n1cccc1)CCCCC3	56	-1.3	6	-2.7	9	nt
CC(C)c1csc(CN2CCN(CCc3ccccc3)C(CCO)C2)n1 (stereo not given)	nt	-0.75	89*	-0.055	13	0.06
Cc1cc(OCCOCCN(C)C)ccc1Cl	-24	-0.074	89*	0.79	12	0.1
